Screening data: PubChem BioAssay, National Center for Advancing Translational Sciences (NCATS)
BAZ2B block = inhibitors of human BAZ2B bromodomain; Q9UIF8; AlphaScreen BAZ2B-H3K14Ac peptide displacement; Potency, µM (titrated, usually from 114 µM), actives largely listed as inhibitors; 360,000 compounds, 4.4% hits; AID 504333; note: nearly all actives have a fitted effect of over 60% in size
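AlphaScreen displacement of biotin-H3(5-23)K14Ac peptide (50 nM final) from BAZ2B (50 nM final) in PBS pH 7.4, 0.01% Tween-20; complex preformed 30 min RT, then compounds (top 110 uM) 30 min RT, beads 20 min dark.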
HP1b chromo inh = inhibitors of HP1-beta chromodomain binding to methylated histone tails | 390,000 compounds, 0.56% hits | AlphaScreen HP1-beta / biotin-H3K9me3 peptide binding | P83916 | Potency, µM (titrated, usually from 114 µM), hits mostly inhibitors; note: nearly all actives have a fitted effect of over 70% in size
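Compound inhibition of the preformed complex between 50 nM HP1-beta and 50 nM biotinylated H3K9me3 peptide was read by AlphaScreen. Buffer was PBS pH 7.4 with 0.01% Tween-20. Incubations ran 30 min at room temperature, with 10 ug/mL donor/acceptor beads.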
JMJD2A Tudor = inhibitors of human JMJD2A Tudor domain; O75164; AlphaScreen JMJD2A-Tudor / H3K4me3 peptide binding; Potency, µM (doses to about 114 µM), most hits filed as inhibitors; 390,000 compounds, 4.4% hits; AID 504339; note: nearly all actives have a fitted effect of over 50% in size
G9a block = inhibitors of human histone lysine methyltransferase G9a; 350,000 compounds, 8.8% hits; Potency, µM (top dose mostly 102 µM), usual class: inhibitors; G9a H3K9 monomethylation, AlphaScreen, 2 h; AID 504332; Q96KQ7; note: nearly all actives have a fitted effect of over 75% in size
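G9a (20 nM) was preincubated 15 min with compound, then reacted 2 h at room temperature with 500 nM biotin-H3K9 peptide and 20 µM SAM. Monomethyl-H3K9 detected by AlphaScreen using anti-H3K9me1 antibody.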
Sfp inh = inhibitors of Bacillus subtilis Sfp phosphopantetheinyl transferase. 310,000 compounds, 3.5% hits. Potency, µM, actives largely listed as inhibitors. Biochemical Sfp PPTase activity, qHTS. Q9F4F7. AID 1490;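 note: the enzyme is Sfp with the accession as filed and its product quenches rhodamine fluorescence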
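With Hepes-Na pH 7.6 buffer containing 10 mM MgCl2, Sfp (15 nM) modified BHQ-2-YbbR (12.5 uM) using rhodamine-CoA (5 uM). Two reads 30 minutes apart at 525/598 nm yielded each well's rate.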
Large screens that a line does not name were inactive. Rows were chosen to be rich in hits. Some 12% of all compounds tested hit in one or more screens of this group. Calls come from the whole dose curve; as a rule, active = well fitted curve in the direction sought with a large enough effect; inconclusive = small, poorly fitted or top-dose-only effect, or another doubt; inactive = no such curve, though single readings can be large; an effect the other way counts as inactive or inconclusive.

CC1CCCCN1c1c(S(=O)(=O)c2ccc(Cl)cc2)cnc2ccccc12 (stereo not drawn)	none (no result: Sfp inh)
CCOc1ccc(N(CC)C(=O)c2cn(CC)c(=O)c3cc(OC)c(OC)cc23)cc1	none
Cn1c(CO)cnc1SCC(=O)c1ccc(Br)cc1	G9a block inconclusive
CCN1C(=O)/C(=C\c2ccc(-c3cccc(C(=O)OC)c3)o2)SC1=Nc1ccc(C(=O)O)cc1	none (no result: HP1b chromo inh, JMJD2A Tudor, G9a block)
Cc1nc(SCc2ccc(O)c([N+](=O)[O-])c2)n[nH]1	JMJD2A Tudor inconclusive, G9a block 6.3µM, Sfp inh inconclusive
CCOC(=O)c1c(NC(=O)CSc2nnc(-c3ccncc3)n2Cc2ccco2)sc(C)c1C	BAZ2B block inconclusive, JMJD2A Tudor inconclusive, G9a block 50.1µM
COc1ccc(CC(=O)Nc2cc(Cl)ccc2N2CCCC2)cc1	G9a block 44.7µM
Cc1ccc(F)cc1NC(=O)N1CCCN(C(=O)OC(C)(C)C)CC1	none
O=C(Nc1sc2c(c1C(=O)O)CCCC2)c1cccc(Cl)c1	none
COc1ccc2nc(C)cc(N/N=C/c3ccc(F)cc3)c2c1	G9a block inconclusive, Sfp inh 45µM
COCCn1c(C)cc(O)c(C(c2ccccc2)N2CCC(C)CC2)c1=O (stereo not drawn)	none (no result: Sfp inh)
CCN(CC)CCN(C(=O)c1ccc(Br)s1)c1nc2cc3c(cc2s1)OCO3	G9a block 50.1µM (no result: BAZ2B block)
COc1ccc2c(C)cc(SCC(=O)Nc3c(C)n(C)n(-c4ccccc4)c3=O)nc2c1	none
COc1cccc(NC2=NCC(=O)N2Cc2cccs2)c1	G9a block 50µM
COc1cccc(Nc2ccc(-n3ccnc3)nn2)c1	none
CCCN(CC1CC1)C(=O)COC(=O)c1oc2c(F)cccc2c1C	none (no result: Sfp inh)
COC(=O)c1ccc(CSc2nnc(-c3ccncc3)o2)o1	none
CC(=O)N1CCc2c(sc(NC(=O)C3CC3)c2-c2nc3ccccc3s2)C1	G9a block inconclusive, Sfp inh 45µM
Clc1cccc(Cl)c1OCCCCN1CCCCC1	BAZ2B block 79µM, HP1b chromo inh inconclusive, JMJD2A Tudor 20µM, G9a block 22µM
Cc1cc(N2C(=O)C(O)=C(C(=O)c3cc4ccccc4o3)C2c2ccc(Cl)cc2)no1 (stereo not drawn)	BAZ2B block inconclusive, JMJD2A Tudor inconclusive
CC(NC(=O)CN(C)CC(=O)Nc1ccccc1Br)c1ccccc1 (stereo not drawn)	BAZ2B block 32µM, JMJD2A Tudor 28µM (no result: Sfp inh)
Cc1ccc(/C=N/Nc2nnc(Cl)c3ccccc23)cc1	BAZ2B block inconclusive, G9a block 45µM
CCn1c(O)c(N=NC(=O)CNC(=O)/C=C/c2ccco2)c2ccccc21	G9a block 56µM, Sfp inh inconclusive
CCC1CCCCN1S(=O)(=O)c1ccc(C(=O)Nc2nnc(C3CC3)o2)cc1 (stereo not drawn)	BAZ2B block 50µM (no result: G9a block)
Cc1c(C)n(C)c2ccc(C(=O)N3CCN(c4ccccc4)CC3)cc12	BAZ2B block 39.8µM, HP1b chromo inh inconclusive, JMJD2A Tudor 35.5µM, G9a block 44.7µM
COc1ccccc1NS(=O)(=O)c1cc(NC(=O)c2cc[n+]([O-])cc2)ccc1N1CCCC1	HP1b chromo inh inconclusive, JMJD2A Tudor 63µM, G9a block inconclusive, Sfp inh 11µM (no result: BAZ2B block)
Cc1[nH]cnc1C(=O)N/N=C/c1c(Cl)cccc1Cl	BAZ2B block inconclusive
COc1ccc(CNC(=O)CSc2nc3ccsc3c(=O)n2Cc2ccccc2Cl)cc1	none (no result: Sfp inh)
CNC(=O)CSc1nnc(COc2ccc([N+](=O)[O-])cc2)n1C	BAZ2B block 56.2µM
COc1ccc(N2CCN(CCNC(=O)Nc3ccc(C)c(Cl)c3)CC2)cc1	G9a block 25µM
O=C(CN1CC(=O)Oc2ccccc21)OCC(=O)c1ccc(F)cc1	BAZ2B block 8.9µM, JMJD2A Tudor 10µM, G9a block inconclusive, Sfp inh 50µM
Cc1ccc(S(=O)(=O)c2cc3c(=O)n4ccccc4nc3n(Cc3ccco3)c2=N)cc1C	G9a block inconclusive, Sfp inh 79µM
Cc1cc(C)cc(-n2c(C)cc(/C=C3\C(=N)N4N=C(CC(C)C)SC4=NC3=O)c2C)c1	none
COc1ccc(NC(=S)N2CCN(S(=O)(=O)c3ccc(F)cc3)CC2)cc1	none (no result: G9a block)
CC1CN(C(=O)/C=C/c2ccc3c(c2)OCO3)CC(C)O1 (stereo not drawn)	none
O=Cc1s/c(=N\S(=O)(=O)c2ccccc2)n(CCCCl)c1Cl	G9a block 45µM
C/C(CC(=O)NC1CCCCC1)=N\NC(=O)c1ccccn1	JMJD2A Tudor inconclusive, Sfp inh 89µM (no result: G9a block)
Cc1cc(OCCn2ccnc2)cc(C(C)C)c1	BAZ2B block 28.2µM, HP1b chromo inh 22.4µM, JMJD2A Tudor 0.794µM, G9a block 11.2µM
COc1ccc2c(c1)c(CC(=O)OCC(=O)N(C)C)c(C)n2C(=O)c1ccc(Cl)cc1	none
Cc1c(N/C=C/C(=O)c2ccc(Cl)cc2)c(=O)n(-c2ccccc2)n1C	G9a block inconclusive
COC(=O)c1ccc(CSc2nc3c(cnn3-c3ccc(F)cc3)c(=O)[nH]2)o1	none
O=C1CSC(=S)N1/N=C/C=C/c1ccccc1	BAZ2B block inconclusive, HP1b chromo inh inconclusive, JMJD2A Tudor inconclusive, G9a block 39.8µM
Cc1ccc(S(=O)(=O)/N=C2\C=C(Nc3cccc(C(=O)O)c3)C(=O)c3ccccc32)c(C)c1	BAZ2B block 8.91µM, HP1b chromo inh inconclusive, JMJD2A Tudor 28.2µM, G9a block 2.82µM
O=C(c1cc(S(=O)(=O)N2CCN(c3ccccc3)CC2)ccc1Cl)N1CCCC(C(F)(F)F)C1 (stereo not drawn)	none (no result: Sfp inh)
Cc1oc2cc(O)ccc2c(=O)c1Oc1ccccc1	JMJD2A Tudor inconclusive (no result: G9a block)
Cc1ccc(NC2=C/C(=N/S(=O)(=O)c3cccs3)c3ccccc3C2=O)cc1	BAZ2B block inconclusive, HP1b chromo inh inconclusive, G9a block 2.8µM
CCNC(=O)/C(C#N)=C/c1c(N(Cc2ccccc2)Cc2ccccc2)nc2ccccn2c1=O	JMJD2A Tudor inconclusive
O=CN1CCN(S(=O)(=O)c2ccc(S(=O)(=O)NC3CCCCC3)cc2)CC1	G9a block 45µM
Cc1cccc(Cn2c(=O)n(CC3CCC(C(=O)N4CCC(C)CC4)CC3)c(=O)c3sccc32)c1 (stereo not drawn)	none (no result: Sfp inh)
CCCn1nc2ccccc2c1P(=N)(N1CCOCC1)N1CCOCC1	none
O=C(CN1CCc2ccccc2C1)NCc1ccco1	G9a block inconclusive
COc1ccc(/C=N\NS(=O)(=O)c2ccc(C)cc2)cc1COc1ccccc1[N+](=O)[O-]	none
CCC1(c2ccccc2)NC(=S)N(c2ccc(C)cc2)N1 (stereo not drawn)	G9a block inconclusive, Sfp inh 50µM
COc1cc2[nH]c(=O)n(Cc3ccc(C(=O)NCCCN4CCN(C)CC4)cc3)c(=O)c2cc1OC	none
COc1cc(OC)c2c(-c3ccccc3)cc(=O)oc2c1C(CCN1CCOCC1)c1ccc2c(c1)OCO2 (stereo not drawn)	HP1b chromo inh inconclusive, JMJD2A Tudor 31.6µM, Sfp inh inconclusive (no result: BAZ2B block)
Cc1cc(N2CCOCC2)nc2ccc(NC(=S)NC(C)C)cc12	G9a block 71µM
N#Cc1c2c(nc(N)c1-c1ccccc1)CCCCC2	none
